Measurements taken from PubChem BioAssay (NCI).
This is part of a sample that, as a whole, favours compounds with a hit. Of some 83,000 tested, about 20% had one in any assay.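 Results are percent growth after 48 hours of single-concentration exposure. 100 means growth as in untreated cells, lower positive values show inhibition; negative values down to -100 show cell death.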 Active and inactive are the calls of the source. Rule for the calls: active = growth percent below 10; inactive = the rest.

The compounds below were run on HL-60(TB) leukemia (assay: NCI-60 one-dose screen, 48 h (100 = growth as untreated, 0 = no growth, -100 = all killed)). Conditions: 10 µM unless noted.

Compound | growth
N#C/C(C(=O)c1ccccc1)=C1/C(=O)Nc2ccc(Br)cc21 | 146% (inactive)
C/C=C/C1OC23CCCCC2C(C#N)(C(=N)O3)C1(C#N)C#N (stereo not given) | 106% (inactive)
COc1ccc(CSc2nc3cc(OC)c(OC)cc3c(=O)n2-c2ccc(Cl)cc2)cc1 | 104% (inactive)
O=C(CCCCN1CCOCC1)Nc1ccc(Cn2nnc3c2C(=O)c2nnn(Cc4ccc(NC(=O)CCCCN5CCOCC5)cc4)c2C3=O)cc1 | -28.4% (active)
Fc1cc2[nH]ncc2c2c3c(c(-c4cn[nH]c4C(F)(F)F)nc12)CCCC3 | -9.67% (active)
COc1cc(/C=C/C(=O)c2ccc(NC(=O)CN3CCN(c4cc5c(cc4F)c(=O)c(C(=O)O)cn5C4CC4)CC3)cc2)cc(OC)c1OC | -33.7% (active)
COc1ccc2c(c1)C(=O)c1c-2c(=O)n(CCCN(C)C)c2cc(OC)c(OC)cc12 | 74.8% (inactive)
Cc1cc(N2CCCC2)nc(NCc2cc(Nc3ccnc4cc(Cl)ccc34)ccc2F)n1 | -61.1% (active)
O=C1c2ccccc2C(=O)c2c1cccc2-n1nnc2ccccc21 | 82.1% (inactive)
CCOC(=O)C(C(C)=O)c1nc2sc3cc(Cl)c(Cl)cc3n2c(=O)c1C#N (stereo not given) | 100% (inactive)
COc1cc2oc(-c3cccc(C(=O)Nc4ccc(Cl)cc4)c3)cc(=O)c2c(OC)c1OC | -11.1% (active)
CC(C)C1=NOC(=O)C1=Cc1cn(-c2ccccc2)nc1-c1ccc(Br)cc1 | -28.8% (active)
N=c1c2c(=O)n3c(nc2nc2sc4ccc(Cl)cc4n12)-c1ccccc1Sc1ccccc1-3 | 4.46% (active)
O=C(Nc1ccccc1Cl)Oc1ccc2ccccc2c1 | 72.3% (inactive)
CCN(CC)CCCN1C(=O)c2c(c(C)c3c(oc4cc(OC)ccc43)c2C)C1=O | 95% (inactive)
COC(=O)c1c2c(c(C)[n+]([O-])c1C)C(=O)C=C(NCc1cccc(Cl)c1)C2=O | -31.8% (active)
CN1CCCN(C(c2ccccc2)c2ccc(Br)cc2)CC1 (stereo not given) | 110% (inactive)
O=C(/C=C/c1cccc(O)c1)c1ccccc1O | 66% (inactive)
O=C(N/N=C/c1cc([N+](=O)[O-])ccc1O)c1cccc2ccccc12 | -14% (active)
CC[N+](CC)=c1ccc2nc3c(cc(NCc4ccccc4)c4ccccc43)oc-2c1 | -41.2% (active)

Compound | growth
O=C(O)c1cn(C2CC2)c2cc(N3CCN(C(=O)CSc4nnc(-c5ccc(Cl)cc5)n4-c4ccccc4)CC3)c(F)cc2c1=O | 91.1% (inactive)
Nc1c(S(=O)(=O)O)cc2c3c(cccc13)C(=O)OC2=O | 134% (inactive)
CCOC(=O)NNc1cccc(Cl)c1 | 110% (inactive)
CCN(CC)c1ccc2cc(C(Nc3ccc(Cl)cc3)c3nnnn3C(C)(C)C)c(=O)oc2c1 (stereo not given) | 96% (inactive)
Cc1nc2c(-c3cnc(N)nc3)nc(N3CCOCC3)nc2n1C(C)C | 10.8% (inactive)
CC(=O)N1CCN(c2ccc(OCC3CO[C@](Cn4ccnc4)(c4ccc(Cl)cc4Cl)O3)cc2)CC1 (stereo not given in full) | 56.5% (inactive)
Cc1cc2nc3c4cccc(O)c4n(CCN(C)C)c3nc2cc1C | 29.2% (inactive)
CC(=O)CC(=O)SC1=NCCS1 | 107% (inactive)
COc1ccc2c(c1)c(-c1nonc1-c1c[nH]c3ccc(Br)cc13)cn2C | 53.2% (inactive)
O=CCCCOCc1ccccc1 | 100% (inactive)
CN(C)C(=S)N=Nc1c(O)[nH]c2ccccc12 | -40.3% (active)
COc1ccc(/C=N/C2=C(C#N)C(c3ccccc3)c3ccc4ccccc4c3O2)cc1 (stereo not given) | 1.71% (active)
COc1ccc(/C=C2\CN(Cc3cn(CCCNc4ccnc5cc(Cl)ccc45)nn3)C/C(=C\c3ccc(OC)c(OC)c3)C2=O)cc1OC | -38% (active)
C1=C\CCCCN2CC[C@H]3[C@H](CCCC/C=C\CCCN4C[C@@H](CCCCC/1)C[C@@H]3C4)C2 | -35.5% (active)
O=C1/C=C/[C@@H](O)[C@@H]2C[C@@H](O)C[C@H]2/C=C/CCC[C@H](CO)O1 | -25.4% (active)
O=Cc1ccc(O)c(O)c1 | 88% (inactive)
CN1C(=O)N(C)C2C1NC(=S)N2/N=C/C=C/c1ccccc1[N+](=O)[O-] (stereo not given) | -34.9% (active)
COC(=O)/C(Br)=C/c1c[nH]c2ccc(Br)cc12 | 67.9% (inactive)
COc1cccc(-c2nn(-c3ccccc3)cc2-c2ccnc(NCCCNS(=O)(=O)c3ccc(Cl)cc3)c2)c1 | 40% (inactive)
CC1=CC=C(NC(=O)/C=C/c2ccccc2)CC1Nc1nccc(-c2cccnc2)n1 (stereo not given) | -0.0857% (active)
